Structures are written as SMILES. Several values for one entry are separate records, joined by “and”; a condition that tells them apart may be missing. Equal entries are not always repeated. Results filed as inconclusive are left out. More than one record can exist for a structure, and the calls need not agree. Activity calls are given as the source filed them. How the source made its calls: active means hit-call score of the fitted dose curve at least 0.9, where 1 is the maximum; inconclusive means response in the unintended direction; inactive means score below 0.9.

Broadly, the AC50 is the concentration at which the activity in the assay is half-maximal.

The target in assay [1] is human c-Jun N-terminal Kinases (JNK2), MAPK9 (gene 5601) (UniProt P45984). In words: NVS_ENZ_hJNK2: NovaScreen (NVS) Enzymatic Assay for human c-Jun N-terminal Kinases (JNK2) (AID 2283171). Put shortly: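 Chemicals first tested in duplicate at 25 uM, then in singleton concentration series up to 50 uM, against extracted JNK2 enzyme. Activity loss read by fluorescence with mobility-shift separation 1 h post-dose; DMSO baseline.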

Assay [2] has as its target human MAP Kinase-Activated Protein Kinase 2 (MAPKAPK2), MAPKAPK2 (gene 9261) (UniProt P49137). In words: NVS_ENZ_hMAPKAPK2: NovaScreen (NVS) Enzymatic Assay for human MAP Kinase-Activated Protein Kinase 2 (MAPKAPK2) (AID 2283178). Summed up:
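Chemicals screened in duplicate at 25 uM, then to 50 uM top concentration in concentration-response, against recombinant human MAPKAPK2; substrate conversion read 1 hr post-dosing by fluorescence after electrophoretic mobility-shift separation, loss-of-signal relative to DMSO.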

The target in assay [3] is human Matrix Metalloproteinase-2 (MMP2), MMP2 (gene 4313) (UniProt P08253). In words: NVS_ENZ_hMMP2: NovaScreen (NVS) Enzymatic Assay for human Matrix Metalloproteinase-2 (MMP2) (AID 2283184). Put shortly:
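Compounds first screened in duplicate at a single 25 uM, with actives followed up in concentration series. Recombinant human MMP2 cleaves a fluorogenic substrate; fluorescence taken at 1 h, inhibition fitted relative to DMSO.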

Assay [4] addresses human Matrix Metalloproteinase-3 (MMP3), MMP3 (gene 4314) (UniProt P08254). Put plainly: NVS_ENZ_hMMP3: NovaScreen (NVS) Enzymatic Assay for human Matrix Metalloproteinase-3 (MMP3) (AID 2283185). Put shortly:
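Fluorescent substrate turnover by recombinant MMP3 read after 1 h, signal loss scored against DMSO. Compounds first run in duplicate at 25 uM single dose, then actives confirmed by concentration series.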

Assay [5] concerns the target human Mitogen- and Stress-activated Protein Kinase-1 (Msk1), RPS6KA5 (gene 9252) (UniProt O75582). Put plainly: NVS_ENZ_hMsk1: NovaScreen (NVS) Enzymatic Assay for human Mitogen- and Stress-activated Protein Kinase-1 (Msk1) (AID 2283187). As for the experimental part:
(§1) NVS_ENZ_hMsk1 is a biochemical, single-readout assay that uses extracted gene-proteins in a cell-free assay. Measurements were taken 1 hour after chemical dosing in a 384-well plate.NVS_ENZ_hMsk1 is one of one assay component(s) measured or calculated from the NVS_ENZ_hMsk1 assay. It is designed to make measurements of enzyme activity, a form of enzyme reporter, as detected with fluorescence intensity signals by Fluorescence and electrophoretic mobility shift technology.Data from the assay component NVS_ENZ_hMsk1 was analyzed into 1 assay endpoint. This assay endpoint, NVS_ENZ_hMsk1, was analyzed in the positive analysis fitting direction relative to DMSO as the negative control and baseline of activity. Using a type of enzyme reporter, loss-of-signal activity can be used to understand changes in the enzymatic activity as they relate to the gene RPS6KA5. Furthermore, this assay endpoint can be referred to as a primary readout, because this assay has produced multiple assay endpoints where this one serves a enzymatic activity function. To generalize the intended target to other relatable targets, this assay endpoint is annotated to the kinase intended target family, where the subfamily is serine/threonine kinase.
(§2) Binding assays used specific radioligands (tritiated, iodinated) with non-radioactive competitive displacement ligands in agonist or antagonist protocols (as indicated) and various reference compounds and inhibitors to titrate specific binding to receptors and transporters. Most enzyme assays (CYPs, kinases, phosphatases, proteases, HDACs) used recombinant protein and specific substrates (fluorescence mostly, some colorimetric and radioactive) and inhibitors, followed by a biochemical separation of substrate and product. All assays for the biochemical HTS were initially run in duplicate at a single concentration (10 uM for CYP450 assays and 25 uM for all others). Assay-chemical combinations meeting a pre-defined threshold (e.g., 30% inhibition and other criteria defined below) were then run in singleton concentration-response format with maximum concentration of 20 uM for CYPs and 50 uM for all others. Each assay was run with positive and negative controls, and concurrent controls on every plate. The follow-up (secondary) screen tested active chemical-pairs in concentration series, as well as a few additional assays not tested in the primary screen, some selected negative inactives, and several cases re-run in the concentration series for confirmatory purposes.

For assay [6], the target named is Mitogen-activated protein kinase 3 (Homo sapiens) (UniProt P27361). In words: NVS_ENZ_hMAPK3: NovaScreen (NVS) Enzymatic Assay for human Mitogen-Activated Protein Kinase 3 (MAPK 3) (AID 2283177). As to the method: as §1, with “NVS_ENZ_hMAPK3” for “NVS_ENZ_hMsk1”, “plate.NVS_ENZ_hMAPK3” for “plate.NVS_ENZ_hMsk1”, “NVS_ENZ_hMAPK3,” for “NVS_ENZ_hMsk1,”, “MAPK3.” for “RPS6KA5.”
as §2

The target of assay [7] is Collagenase 3 (Homo sapiens) (UniProt P45452). Put plainly: NVS_ENZ_hMMP13: NovaScreen (NVS) Enzymatic Assay for human Matrix Metalloproteinase-13 (MMP13) (AID 2283182). Summed up:
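Recombinant MMP13 cleaving fluorescent substrate, cell-free, measured 1 h after dosing. Primary duplicate screen at 25 uM; actives tested in concentration-response up to 50 uM; loss of signal relative to DMSO.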

In assay [8] the target is human LYN Proto-Oncogene, Src family Tyrosine Kinase (LynA), LYN (gene 4067) (UniProt P07948). Put plainly: NVS_ENZ_hLynA: NovaScreen (NVS) Enzymatic Assay for human LYN Proto-Oncogene, Src family Tyrosine Kinase (LynA) (AID 2283173). Summed up:
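Recombinant kinase with fluorescent substrate; product separated from substrate by electrophoretic mobility shift and read 1 h after dosing. Duplicate screen at 25 uM, then concentration-response up to 50 uM; activity scored as signal loss against DMSO.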

The target of assay [9] is human Janus Kinase 2 (Jak2), JAK2 (gene 3717) (UniProt O60674). Put plainly: NVS_ENZ_hJak2: NovaScreen (NVS) Enzymatic Assay for human Janus Kinase 2 (Jak2) (AID 2283169). Summed up:
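Single-point duplicate screen at 25 uM, with hits run in concentration series to a 50 uM top dose. Substrate-product separation by mobility shift with fluorescence detection, 1 h post-dosing; DMSO baseline.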

Assay [10] has as its target human Insulin Receptor (InsR), INSR (gene 3643) (UniProt P06213). Put plainly: NVS_ENZ_hInsR: NovaScreen (NVS) Enzymatic Assay for human Insulin Receptor (InsR) (AID 2283168). Summed up: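 Cell-free enzyme assay read 1 h post-dose by fluorescence after substrate/product mobility-shift separation. Duplicate 25 uM primary screen, then singleton concentration-response up to 50 uM for compounds passing threshold; loss of signal vs DMSO.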

Sequence of human c-Jun N-terminal Kinases (JNK2), MAPK9 (gene 5601) (P45984 whole entry, looked up): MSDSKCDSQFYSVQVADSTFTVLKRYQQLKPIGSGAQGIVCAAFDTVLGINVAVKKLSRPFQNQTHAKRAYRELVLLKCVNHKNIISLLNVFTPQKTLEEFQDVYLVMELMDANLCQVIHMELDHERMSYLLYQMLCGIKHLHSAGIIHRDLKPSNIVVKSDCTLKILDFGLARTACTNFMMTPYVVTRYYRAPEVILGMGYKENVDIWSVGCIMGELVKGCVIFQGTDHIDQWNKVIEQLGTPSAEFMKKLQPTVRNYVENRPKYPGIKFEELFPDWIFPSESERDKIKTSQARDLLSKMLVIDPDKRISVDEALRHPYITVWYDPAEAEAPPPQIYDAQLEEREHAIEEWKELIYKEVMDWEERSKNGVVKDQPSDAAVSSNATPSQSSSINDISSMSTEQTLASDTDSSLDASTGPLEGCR
Sequence of Mitogen-activated protein kinase 3 (Homo sapiens) (P27361 whole entry, looked up): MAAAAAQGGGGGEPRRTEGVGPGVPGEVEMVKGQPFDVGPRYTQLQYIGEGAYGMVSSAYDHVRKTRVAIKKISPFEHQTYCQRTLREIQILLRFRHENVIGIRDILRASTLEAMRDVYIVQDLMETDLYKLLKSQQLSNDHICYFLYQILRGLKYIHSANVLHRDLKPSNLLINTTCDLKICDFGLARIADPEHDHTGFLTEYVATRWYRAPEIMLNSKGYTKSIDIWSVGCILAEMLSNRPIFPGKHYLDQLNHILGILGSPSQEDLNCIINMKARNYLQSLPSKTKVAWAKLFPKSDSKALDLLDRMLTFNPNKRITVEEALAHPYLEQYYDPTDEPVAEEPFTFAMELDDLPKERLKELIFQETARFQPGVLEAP
Sequence of human MAP Kinase-Activated Protein Kinase 2 (MAPKAPK2), MAPKAPK2 (gene 9261) (P49137 whole entry, looked up): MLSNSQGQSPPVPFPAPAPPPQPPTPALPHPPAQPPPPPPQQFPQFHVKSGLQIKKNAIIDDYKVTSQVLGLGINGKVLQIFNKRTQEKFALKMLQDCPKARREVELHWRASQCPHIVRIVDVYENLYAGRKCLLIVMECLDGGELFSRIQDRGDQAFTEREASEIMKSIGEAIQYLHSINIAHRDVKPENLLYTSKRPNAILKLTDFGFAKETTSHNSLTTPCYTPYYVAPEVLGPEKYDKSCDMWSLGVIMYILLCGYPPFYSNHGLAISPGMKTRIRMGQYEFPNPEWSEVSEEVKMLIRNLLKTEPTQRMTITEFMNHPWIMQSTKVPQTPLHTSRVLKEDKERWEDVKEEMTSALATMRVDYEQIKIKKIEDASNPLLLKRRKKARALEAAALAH
Sequence of human LYN Proto-Oncogene, Src family Tyrosine Kinase (LynA), LYN (gene 4067) (P07948 whole entry, looked up): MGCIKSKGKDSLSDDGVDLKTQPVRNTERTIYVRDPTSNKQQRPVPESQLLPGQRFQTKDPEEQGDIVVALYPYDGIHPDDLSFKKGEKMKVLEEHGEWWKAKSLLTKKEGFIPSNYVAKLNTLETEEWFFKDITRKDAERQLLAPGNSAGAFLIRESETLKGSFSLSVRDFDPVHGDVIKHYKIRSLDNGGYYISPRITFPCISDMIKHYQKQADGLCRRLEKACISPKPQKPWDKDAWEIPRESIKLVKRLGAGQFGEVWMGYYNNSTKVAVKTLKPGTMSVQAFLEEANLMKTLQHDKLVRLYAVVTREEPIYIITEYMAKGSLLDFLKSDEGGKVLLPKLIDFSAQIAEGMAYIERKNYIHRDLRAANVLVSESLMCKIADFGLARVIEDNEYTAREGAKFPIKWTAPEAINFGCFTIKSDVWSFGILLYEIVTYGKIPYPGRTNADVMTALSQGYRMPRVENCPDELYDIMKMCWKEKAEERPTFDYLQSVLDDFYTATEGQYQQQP
Sequence of human Janus Kinase 2 (Jak2), JAK2 (gene 3717) (O60674 whole entry, looked up): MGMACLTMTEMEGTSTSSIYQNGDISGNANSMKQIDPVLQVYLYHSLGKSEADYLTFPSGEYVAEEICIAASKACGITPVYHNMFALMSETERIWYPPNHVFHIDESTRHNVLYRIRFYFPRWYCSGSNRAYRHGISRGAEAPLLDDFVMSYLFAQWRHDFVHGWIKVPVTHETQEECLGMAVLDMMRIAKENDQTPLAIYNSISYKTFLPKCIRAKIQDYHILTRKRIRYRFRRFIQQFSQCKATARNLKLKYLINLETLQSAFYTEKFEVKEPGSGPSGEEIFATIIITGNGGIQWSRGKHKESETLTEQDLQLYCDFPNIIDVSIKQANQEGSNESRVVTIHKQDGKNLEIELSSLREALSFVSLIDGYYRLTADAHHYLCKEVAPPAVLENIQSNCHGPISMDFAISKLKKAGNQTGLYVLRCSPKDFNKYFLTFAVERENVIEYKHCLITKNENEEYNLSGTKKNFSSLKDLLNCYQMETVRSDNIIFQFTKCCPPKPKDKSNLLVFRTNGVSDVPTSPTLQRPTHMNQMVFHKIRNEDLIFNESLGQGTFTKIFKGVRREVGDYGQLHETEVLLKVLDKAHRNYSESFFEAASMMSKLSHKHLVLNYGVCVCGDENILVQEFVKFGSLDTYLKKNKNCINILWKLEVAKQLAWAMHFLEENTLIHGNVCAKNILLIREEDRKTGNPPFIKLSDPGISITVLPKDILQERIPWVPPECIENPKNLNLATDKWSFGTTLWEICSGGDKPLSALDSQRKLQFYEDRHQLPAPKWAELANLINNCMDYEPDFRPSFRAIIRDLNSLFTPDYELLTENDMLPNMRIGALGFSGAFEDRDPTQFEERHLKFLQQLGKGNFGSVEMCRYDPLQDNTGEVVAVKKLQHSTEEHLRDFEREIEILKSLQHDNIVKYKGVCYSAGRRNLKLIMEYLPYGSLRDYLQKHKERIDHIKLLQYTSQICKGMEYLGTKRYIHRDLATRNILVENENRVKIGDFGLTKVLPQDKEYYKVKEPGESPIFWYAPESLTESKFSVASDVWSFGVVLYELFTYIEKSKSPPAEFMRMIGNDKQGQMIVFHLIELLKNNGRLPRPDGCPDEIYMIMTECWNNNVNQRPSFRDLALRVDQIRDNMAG
Sequence of human Matrix Metalloproteinase-3 (MMP3), MMP3 (gene 4314) (P08254 whole entry, looked up): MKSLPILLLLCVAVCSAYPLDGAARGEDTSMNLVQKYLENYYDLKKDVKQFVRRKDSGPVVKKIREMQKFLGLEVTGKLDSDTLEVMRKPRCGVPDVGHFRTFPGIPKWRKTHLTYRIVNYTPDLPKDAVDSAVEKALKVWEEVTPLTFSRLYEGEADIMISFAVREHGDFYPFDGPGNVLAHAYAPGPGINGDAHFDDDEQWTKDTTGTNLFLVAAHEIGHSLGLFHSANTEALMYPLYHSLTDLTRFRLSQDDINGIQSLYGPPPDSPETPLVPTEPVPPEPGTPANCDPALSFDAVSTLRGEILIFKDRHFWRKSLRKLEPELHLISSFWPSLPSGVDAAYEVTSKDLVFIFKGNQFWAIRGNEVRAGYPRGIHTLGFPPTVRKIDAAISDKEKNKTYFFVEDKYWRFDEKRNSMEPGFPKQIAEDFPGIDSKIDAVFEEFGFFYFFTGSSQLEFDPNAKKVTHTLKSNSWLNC
Sequence of human Mitogen- and Stress-activated Protein Kinase-1 (Msk1), RPS6KA5 (gene 9252) (O75582 whole entry, looked up): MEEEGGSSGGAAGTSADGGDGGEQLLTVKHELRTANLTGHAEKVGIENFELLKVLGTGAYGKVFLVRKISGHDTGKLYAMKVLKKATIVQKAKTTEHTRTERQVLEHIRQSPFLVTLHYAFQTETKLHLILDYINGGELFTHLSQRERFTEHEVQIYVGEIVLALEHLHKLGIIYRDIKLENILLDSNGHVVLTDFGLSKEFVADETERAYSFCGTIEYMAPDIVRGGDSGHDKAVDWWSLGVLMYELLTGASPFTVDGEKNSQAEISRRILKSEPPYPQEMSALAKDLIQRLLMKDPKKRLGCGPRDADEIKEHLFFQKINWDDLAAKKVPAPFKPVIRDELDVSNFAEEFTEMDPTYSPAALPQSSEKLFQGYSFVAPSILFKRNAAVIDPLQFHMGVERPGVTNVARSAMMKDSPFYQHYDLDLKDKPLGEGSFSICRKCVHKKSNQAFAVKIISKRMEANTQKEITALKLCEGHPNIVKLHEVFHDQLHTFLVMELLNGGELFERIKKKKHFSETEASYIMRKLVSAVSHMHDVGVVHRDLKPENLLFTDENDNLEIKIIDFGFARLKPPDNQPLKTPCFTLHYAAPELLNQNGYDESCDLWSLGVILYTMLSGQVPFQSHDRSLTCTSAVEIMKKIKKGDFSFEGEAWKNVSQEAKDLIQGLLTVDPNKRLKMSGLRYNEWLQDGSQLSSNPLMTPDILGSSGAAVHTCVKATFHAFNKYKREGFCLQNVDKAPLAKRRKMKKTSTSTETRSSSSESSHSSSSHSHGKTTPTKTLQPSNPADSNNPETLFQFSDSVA
Sequence of human Matrix Metalloproteinase-2 (MMP2), MMP2 (gene 4313) (P08253 whole entry, looked up): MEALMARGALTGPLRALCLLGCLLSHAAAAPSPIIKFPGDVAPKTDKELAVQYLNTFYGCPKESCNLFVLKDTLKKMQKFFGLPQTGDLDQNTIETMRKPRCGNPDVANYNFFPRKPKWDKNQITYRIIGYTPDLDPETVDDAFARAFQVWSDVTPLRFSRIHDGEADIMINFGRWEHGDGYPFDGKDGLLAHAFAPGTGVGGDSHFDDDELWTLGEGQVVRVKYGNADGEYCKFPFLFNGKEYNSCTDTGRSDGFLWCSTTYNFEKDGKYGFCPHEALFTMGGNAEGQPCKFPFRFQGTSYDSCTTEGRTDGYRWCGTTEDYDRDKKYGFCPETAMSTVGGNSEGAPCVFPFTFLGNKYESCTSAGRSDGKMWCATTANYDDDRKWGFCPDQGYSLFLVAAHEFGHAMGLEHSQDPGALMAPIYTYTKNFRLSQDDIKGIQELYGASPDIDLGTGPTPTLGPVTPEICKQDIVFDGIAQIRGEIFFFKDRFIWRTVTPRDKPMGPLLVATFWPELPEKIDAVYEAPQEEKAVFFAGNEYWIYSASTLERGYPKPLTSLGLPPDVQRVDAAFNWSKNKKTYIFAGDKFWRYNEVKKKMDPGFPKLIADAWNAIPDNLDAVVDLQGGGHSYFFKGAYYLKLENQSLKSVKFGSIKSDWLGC

Regarding `O=C(O)C1(C(=O)Nc2ccc(Cl)cc2Cl)CC1`, the AC50 in assay [1] was 25 µM (active); in assay [3], 8.27 µM (active). The molecule was classed as inactive in assay [2], in assay [4] and in assay [5].
`CC(C)CCCCCCc1ccc(O)cc1`: the call in assay [1], in [6], in [2] and in [5] was inactive.
For `CCOC(=O)[C@H](C)Oc1ccc(Oc2nc3ccc(Cl)cc3o2)cc1`, the result in assay [7] was inactive.
In the case of `COC(=O)c1ccccc1C(=O)O`, in [8], the result was inactive.
On to `COCCO`, for which the molecule was classed as inactive in [1].
`c1ccc(Nc2ccccc2)cc1`: the call in [9] was inactive.
For the molecule `CN(C)C(=O)Nc1ccc(Cl)c(Cl)c1`, the outcome in assay [10] and in assay [4] was inactive.
With `N#CSCSc1nc2ccccc2s1`, the result in [8] and in assay [2] was inactive.
In the case of `Oc1ccc(C(c2ccc(O)cc2)C(Cl)(Cl)Cl)cc1`, the call in assay [6] and in [7] was inactive.
In the case of `O=C(c1ccc(O)cc1O)c1ccc(O)cc1O`, the results for the AC50 in assay [10], in [9] and in assay [5] were 19.3 µM (active), 21 µM (active) and 24.1 µM (active), respectively. Besides, in [8], the call was inactive.
As for `C[C@]12C[C@H](O)[C@H]3[C@@H](CCC4=CC(=O)CC[C@@]43C)[C@@H]1CC[C@@H]2C(=O)CO`, the result in assay [4] was inactive.
`N[C@@H](Cc1cc(I)c(Oc2ccc(O)c(I)c2)c(I)c1)C(=O)O`: the AC50 in assay [9] was 5.49 µM (active); in assay [7] it was 5.14 µM (active). Besides, in [2], the outcome was inactive.
Turning to `CCCCC(CC)CN1C(=O)C2C3C=CC(C3)C2C1=O` (stereo not drawn), the outcome in assay [5] was inactive.
For `CCCCOC(=O)[C@@H](C)Oc1ccc(Oc2ccc(C(F)(F)F)cn2)cc1`, the result in assay [4] was inactive.
Take `COc1nc(C)nc(NC(=O)NS(=O)(=O)c2ccccc2OCCCl)n1`: in [2], the AC50 was 36.2 µM (active).
For `S=C([S-])NCCNC(=S)[S-].[Mn+2]`, the AC50 in assay [6] is 10 µM (active); in assay [2], 0.468 µM (active); in assay [7], 6.6 µM (active); in assay [5], 2.09 µM (active).
`C=CCOC(Cn1ccnc1)c1ccc(Cl)cc1Cl` (stereo not drawn): in [7], the molecule was classed as inactive.
For the molecule `COC(=O)c1ccccc1S(=O)(=O)NC(=O)Nc1nc(OC(F)F)cc(OC(F)F)n1`, the molecule was called inactive in assay [6] and in assay [2].
For the molecule `c1ccc2[nH]c(-c3cscn3)nc2c1`, the AC50 in [9] is 2.27 µM (active).
As to `S=C(S)NCCNC(=S)S.[Mn+2].[S-]C([S-])=NCCN=C([S-])[S-].[Zn+2]`, the AC50 was 7.51 µM (active) and 40.2 µM (active) in [9]; 6.76 µM (active) and 25 µM (active) in assay [6]; 408 nM (active) and 399 nM (active) in assay [2]; 16.2 µM (active) in assay [7]; 10.8 µM (active) in [4]; 1.45 µM (active) and 9.58 µM (active) in assay [5]. Moreover, the molecule was classed as inactive in assay [9], in [1] and in assay [7].
For the molecule `CC(C)(c1ccc(O)cc1)c1ccc(O)cc1`, the call in [9], in assay [1], in assay [6], in [7] and in assay [4] was inactive.
For `CCCOC(=O)NCCCN(C)C`, the molecule was called inactive in [4].
`CCOC(=O)C(C)Oc1ccc(Oc2nc3ccc(Cl)cc3o2)cc1` (stereo not drawn): the molecule was called inactive in [7].
Regarding `C[C@]12CC[C@@H]3c4ccc(O)cc4C[C@@H](CCCCCCCCCS(=O)CCCC(F)(F)C(F)(F)F)[C@H]3[C@@H]1CC[C@@H]2O` (stereo partly drawn), the call in assay [4] was inactive.
Take `O=C(Nc1ccc([N+](=O)[O-])cc1Cl)c1cc(Cl)ccc1O`: the molecule was called inactive in [6] and in assay [2].
Regarding `CCCCCOC(=O)COc1cc(N2C(=O)C3=C(CCCC3)C2=O)c(F)cc1Cl`, the molecule was called inactive in assay [3].

The values are drawn from PubChem BioAssay (EPA / NIEHS).
